Screens from PubChem.
Only some compounds are listed: those with a hit (about 18% of all), similar ones and a draw of the others.
TDP1 cell CPT: qHTS for Inhibitors of human tyrosyl-DNA phosphodiesterase 1 (TDP1): qHTS in cells in presence of CPT; chicken DT40 Tdp1-/-;hTDP1 cells + 20 nM CPT, ATP luminescence, 48 h; Potency, µM (doses to about 46.2 µM), without a hit: top-dose activity change, negative = growth inhibition, usual class: inhibitors; actives 12% (n = 420,000); AID 686979, 2013; further: potency means the concentration at half of the fitted maximal effect; on the % scale 0 is the no-effect control and ±100 the full control effect; nearly all actives have a fitted effect of over 55% in size
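Chicken DT40 Tdp1-/- cells stably complemented with human TDP1 were seeded at 400 cells/well in medium containing 20 nM camptothecin, exposed to pin-transferred compounds, and grown at 37 °C for at least 48 hr. Viability was read as ATP luminescence.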
IL-1B inflam inh: qHTS for Inhibitors of Inflammasome Signaling: IL-1-beta AlphaLISA Primary Screen; AID 743279, 2014; THP-1 LPS/ATP IL-1B secretion, AlphaLISA, 16 h; active compounds read low; actives 4.7% (n = 360,000); activity change, % at 57.5 µM; in the data active means activity change below about -50%; inconclusive means mostly about -30% to -49%; further: on the % scale 0 is the no-effect control and ±100 the full control effect
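Secreted IL-1B measured by AlphaLISA bead assay after 16 h compound exposure of THP-1 cells; compounds (final up to 57.5 uM) added 1 h before LPS (250 ng/mL) and ATP (1.25 mM) stimulation; lower signal means less secretion.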
HepG2 viability: qHTS for Inhibitors of TGF-b: Cytotox Counterscreen. HepG2 CAGA-GFP viability, ATP luminescence, 18 h. Potency, µM (series often up to 46.1 µM), without a hit: top-dose activity change, negative = cytotoxicity, actives largely listed as cytotoxic. actives 0.76% (n = 410,000); further: potency means the concentration at half of the fitted maximal effect
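HepG2 CAGA-GFP cells (1000/well, DMEM with 1% FBS) received compound, then TGF-beta at 500 pg/mL final, and were incubated 18 hours at 37 degrees C. Viability was read by CellTiter-Glo luminescence. Media-only wells were set as complete cell-killing and DMSO as no toxicity.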
TDP1 cell noCPT: qHTS for Inhibitors of human tyrosyl-DNA phosphodiesterase 1 (TDP1): qHTS in cells in absence of CPT | DT40 Tdp1-/- hTDP1 cells, no CPT, ATP luminescence, 48 h | Potency, µM (doses to about 46.2 µM), for inactives: at the top dose activity change, negative = growth inhibition, hits mostly inhibitors | actives 15% (n = 420,000); further: potency means the concentration at half of the fitted maximal effect; on the % scale 0 is the no-effect control and ±100 the full control effect; nearly all actives have a fitted effect of over 55% in size
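Compound effects on proliferation are scored in DT40 Tdp1-/-;hTDP1 cells in the absence of CPT. ATP levels (CellTiter-Glo luminescence) are recorded after a ≥48 hr, 37 °C incubation.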
TGFb SMAD3 inh: qHTS for Inhibitors of TGF-b; HepG2 CAGA-GFP TGF-b/SMAD3 reporter, GFP fluorescence, 18 h; TGF-beta stimulated, 500 pg/mL final; Potency, µM (titrated, usually from 46.1 µM), inactives show top-dose activity, negative = inhibition, hits mostly inhibitors; actives 1.2% (n = 410,000); AID 588855, 2011; further: potency means the concentration at half of the fitted maximal effect; on the % scale 0 is the no-effect control and ±100 the full control effect; nearly all actives have a fitted effect of over 65% in size
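Inhibition was scored as loss of TGF-beta-induced (500 pg/mL final, 18 hours, 37 degrees C) GFP in HEPG2 cells carrying a CAGA-GFP reporter, in DMEM with 1% FBS. Well GFP was summed per cell; Activity was normalised to unstimulated and stimulated DMSO wells, then concentration-response fitting.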
TDP1 block: qHTS Assay for Inhibitors of Tyrosyl-DNA Phosphodiesterase (TDP1); Tyrosyl-DNA phosphodiesterase 1 (Homo sapiens), Q9NUW8; recombinant TDP1, AlphaScreen DNA substrate cleavage; Potency, µM (highest dose often 130 µM), inactives show at the highest dose activity change, negative = inhibition, usual class: inhibitors; actives 0.28% (n = 350,000); further: potency means the concentration at half of the fitted maximal effect; on the % scale 0 is the no-effect control and ±100 the full control effect; nearly all actives have a fitted effect of over 40% in size
Target sequence (Q9NUW8 whole entry, looked up): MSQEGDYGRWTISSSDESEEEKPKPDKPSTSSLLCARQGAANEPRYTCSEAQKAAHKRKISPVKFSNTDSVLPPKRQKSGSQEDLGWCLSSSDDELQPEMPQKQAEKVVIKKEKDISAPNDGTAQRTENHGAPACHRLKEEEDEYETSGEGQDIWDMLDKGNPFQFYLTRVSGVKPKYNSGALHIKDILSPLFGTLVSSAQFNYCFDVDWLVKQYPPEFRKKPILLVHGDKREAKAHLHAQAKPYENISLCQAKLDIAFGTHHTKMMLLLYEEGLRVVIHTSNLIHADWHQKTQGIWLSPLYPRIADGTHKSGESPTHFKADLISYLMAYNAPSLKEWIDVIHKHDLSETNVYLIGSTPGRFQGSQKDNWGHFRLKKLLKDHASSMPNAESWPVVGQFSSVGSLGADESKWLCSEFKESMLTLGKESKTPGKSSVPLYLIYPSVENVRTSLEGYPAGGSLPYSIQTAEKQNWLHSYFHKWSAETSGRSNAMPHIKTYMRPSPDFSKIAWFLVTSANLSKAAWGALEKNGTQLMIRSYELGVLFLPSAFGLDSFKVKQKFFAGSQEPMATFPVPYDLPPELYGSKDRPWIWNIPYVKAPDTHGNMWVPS
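Recombinant human Tdp1 (E. coli-expressed, 1 nM final) preincubated with compounds 15 min at room temperature, then 5'-biotin/3'-phosphotyrosine-FITC DNA substrate (15 nM final) added for 5 min. AlphaScreen beads (10 ug/ml final) added 10 min; cleavage lowers signal.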
Starred values were filed as active, the others as inactive; ? = inconclusive; / = no result given; [ ] = another dose, or the depositor's remark. Unless noted, the call rests on the fitted dose curve; in most records, active means well fitted curve in the direction sought with a large enough effect; inconclusive means small, poorly fitted or top-dose-only effect, or another doubt; inactive means no such curve, though single readings can be large; an effect the other way counts as inactive or inconclusive.

SMILES	TDP1 cell CPT	IL-1B inflam inh	HepG2 viability	TDP1 cell noCPT	TGFb SMAD3 inh	TDP1 block
CN1CCN(C(=O)c2cccc(NS(=O)(=O)c3ccc(Br)cc3)c2)CC1	-25%	-1	11%	-20%	0%	-1%[56.1 µM]
Cc1ccc(-c2cc(C(=O)N/N=C\c3cnn(C)c3C)c3ccccc3n2)cc1C	12µM*	-10	-23%	10µM*	-5%	6%
CCOc1ccc(NC(=O)Cn2c(=O)c(CNc3ccc(CC)cc3)cc3cc4c(cc32)OCO4)cc1	/	/	1%	/	2%	6%
COc1ccccc1C(=O)NC(CCSC)C(=O)NCC(c1cccs1)N1CCOCC1 (stereo not drawn)	-22%	1	-7%	-24%	-28%	/
CCCCN(C)c1nc(-c2ccco2)c2c(c1C#N)CC(C)(C)OC2	?	-67*	-48%	?	?	/
CCN1/C(=C/c2ccc3cc(C)ccc3[n+]2CC)Sc2ccc3sccc3c21	0.92µM*	33	-16%	0.58µM*	-18%	/
CCCSc1nnc(-c2c[nH]c3ccccc23)n1C	?	0	-6%	?	1%	5%
CCCN1C2CCCC1CC(NC(=S)Nc1ccc(OC)cc1)C2 (stereo not drawn)	?	-16	-6%	29µM*	-5%	2%
COC(=O)CSc1nnc(CNC(=O)c2ccc(OC)c(OC)c2)n1C	24%	-10	12%	2%	0%	1%
CCCCn1c(-c2ccccc2C)nc2cc3[nH]c(=O)c(C(C)C)nc3cc21	21µM*	-26	-64%	?	?	/
COc1cc2oc(=O)cc(-c3ccc(-c4ccc(NC(C)=O)cc4)cc3)c2c(OC)c1OC	/	/	/	/	/	1%
O=C(Nc1nccs1)c1ccc(-c2ccccc2[N+](=O)[O-])o1	?	-7	-6%	?	3%	7%
COc1cc(S(=O)(=O)NCc2ccncc2)ccc1Br	8.2µM*	-11	-5%	9.2µM*	0%	3%[56.1 µM]
O=S(=O)(c1ccccc1)n1ccc2cccnc21	-10%	24	0%	-13%	8%	-1%
O=S1(=O)CC(N2CC=CC2)CN1C1CCCCC1 (stereo not drawn)	?	-9	-29%	?	-24%	/
OC(CSc1ccccc1)CN1CCN(c2ccc(Cl)cc2)CC1 (stereo not drawn)	?	?	-36%	21µM*	-1%	/
CN=c1scc(C)n1/N=C/c1ccc(O)cc1	?	-13	0%	23µM*	3%	5%
Cc1cc(NC(=O)CSCC(=O)Nc2cccc(S(=O)(=O)N3CCCCCC3)c2)no1	-28%	-3	8%	-25%	?	-11%
CCS(=O)(=O)c1ncc(Cl)c(C(=O)N2CCN(c3cccc(Cl)c3)CC2)n1	0.26µM*	/	3.2µM*	0.21µM*	1µM*	4%
COc1ccc(C(=O)COC(=O)Cn2[nH]c(=O)c3ccccc3c2=O)c(OC)c1	-5%	-30	1%	-5%	18%	0%
COc1cc(OC)cc(-c2c(-c3cccs3)c3cc(-c4ccc(OC)c(F)c4)ccc3n2C)c1	?	-3	-7%	18µM*	11%	1%
Cc1cc2nc(C3CCCCC3)c(Cc3ccsc3)n2c(C)c1Br	?	70	/	?	/	/
COc1ccc(C(=O)Nc2cc([N+](=O)[O-])ccc2N2CCN(C)CC2)cc1	11µM*	-1	-18%	?	1%	5%
Cc1ccc(N(C(C)C(=O)Nc2cc(Cl)ccc2Oc2ccccc2)S(C)(=O)=O)cc1 (stereo not drawn)	?	-69*	-8%	?	?	-2%
CCOc1ncccc1C(=O)Nc1cc2c(cc1Br)OCCO2	21µM*	19	-27%	12µM*	-8%	-3%
SMILES	TDP1 cell CPT	IL-1B inflam inh	HepG2 viability	TDP1 cell noCPT	TGFb SMAD3 inh	TDP1 block
COc1ccc(NC(=O)c2sc3ncn(CC(=O)N4CCCCC4)c(=O)c3c2C)cc1OC	?	3	8%	-18%	7%	6%
CCOc1ccc(NC(=O)c2ccccc2NS(=O)(=O)c2ccc(F)cc2)c([N+](=O)[O-])c1	23µM*	?	-37%	?	?	6%
Cc1c(Cl)cccc1-n1ncc(C(=O)Nc2ccc3c(c2)OCCO3)c1C1CCN(C(=O)OC(C)(C)C)CC1	?	/	-8%	?	?	5%
COc1ccc(C(=O)Nc2ccccc2C(=O)N/N=C/c2ccccn2)cc1OC	4.6µM*	/	-18%	6.5µM*	?	9%
COc1ccccc1CNc1nc(NCc2cccc(OC)c2OC)c2sccc2n1	4.6µM*	-90*	-72%	7.3µM*	?	/
CCOC(=O)C1C2C=CC(CC2)N1c1ccccc1 (stereo not drawn)	-4%	-2	-11%	-4%	-25%	/
COc1ccc(-c2cc(C(=O)N3CCN(c4ncccn4)CC3)c3ccccc3n2)cc1OC	?	?	-27%	?	-5%	-17%
C[C@@H]1CN([C@@H](C)CO)C(=O)CCCn2nncc2CO[C@H]1CN(C)Cc1ccc(-c2ccccc2)cc1	0%	27	-45%	16µM*	?	/
CCOc1ccccc1NC(=O)c1ccc2c(=O)n3c(nc2c1)CCCCC3	16µM*	?	-1%	?	-4%	3%
Nc1cccc(-n2nnnc2CN2CCOCC2)c1	?	-18	-3%	16µM*	7%	1%
CCOC(=O)c1sc(N2C(=O)c3oc4ccc(F)cc4c(=O)c3C2c2cccc(OC)c2)nc1C (stereo not drawn)	-10%	/	3%	-10%	-21%	2%
CCN(CC)S(=O)(=O)c1cccc(-c2cn3cc(C)ccc3n2)c1	21µM*	-22	-8%	18µM*	?	2%
C[C@H]1[C@H]2CC[C@H]3[C@@H]4CC=C5C[C@@H](N(C)C)CC[C@]5(C)[C@H]4CC[C@]23CN1C	-4%	/	/	?	/	2%
O=C1N[C@H](Cc2ccccc2)COC(=O)[C@H](Cc2ccc(F)cc2)C/C=C\C[C@H]1CC(=O)N(CCO)Cc1ccccc1	?	-10	-6%	?	?	1%
